# Reference: PMC4336329 (PLoS ONE, 2015)
# Hit rate of the full screen: of about 310,000 compounds, about 14,000 (4.5%) showed an effect of 50% or more. Effects have a minus sign here. This is one part of a sample in which strong results are shown more often than they occur.
# Target: human ether-à-go-go-related gene (hERG) potassium channel (human, UniProt Q12809)
# Assay: primary screen, population patch clamp on CHO cells stably expressing hERG; higher = less effect of the substance
# 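Note: peak tail current of the secondary pulse compared with the same well before compound.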
# Sequence of human ether-à-go-go-related gene (hERG) potassium channel (Q12809 whole entry, looked up): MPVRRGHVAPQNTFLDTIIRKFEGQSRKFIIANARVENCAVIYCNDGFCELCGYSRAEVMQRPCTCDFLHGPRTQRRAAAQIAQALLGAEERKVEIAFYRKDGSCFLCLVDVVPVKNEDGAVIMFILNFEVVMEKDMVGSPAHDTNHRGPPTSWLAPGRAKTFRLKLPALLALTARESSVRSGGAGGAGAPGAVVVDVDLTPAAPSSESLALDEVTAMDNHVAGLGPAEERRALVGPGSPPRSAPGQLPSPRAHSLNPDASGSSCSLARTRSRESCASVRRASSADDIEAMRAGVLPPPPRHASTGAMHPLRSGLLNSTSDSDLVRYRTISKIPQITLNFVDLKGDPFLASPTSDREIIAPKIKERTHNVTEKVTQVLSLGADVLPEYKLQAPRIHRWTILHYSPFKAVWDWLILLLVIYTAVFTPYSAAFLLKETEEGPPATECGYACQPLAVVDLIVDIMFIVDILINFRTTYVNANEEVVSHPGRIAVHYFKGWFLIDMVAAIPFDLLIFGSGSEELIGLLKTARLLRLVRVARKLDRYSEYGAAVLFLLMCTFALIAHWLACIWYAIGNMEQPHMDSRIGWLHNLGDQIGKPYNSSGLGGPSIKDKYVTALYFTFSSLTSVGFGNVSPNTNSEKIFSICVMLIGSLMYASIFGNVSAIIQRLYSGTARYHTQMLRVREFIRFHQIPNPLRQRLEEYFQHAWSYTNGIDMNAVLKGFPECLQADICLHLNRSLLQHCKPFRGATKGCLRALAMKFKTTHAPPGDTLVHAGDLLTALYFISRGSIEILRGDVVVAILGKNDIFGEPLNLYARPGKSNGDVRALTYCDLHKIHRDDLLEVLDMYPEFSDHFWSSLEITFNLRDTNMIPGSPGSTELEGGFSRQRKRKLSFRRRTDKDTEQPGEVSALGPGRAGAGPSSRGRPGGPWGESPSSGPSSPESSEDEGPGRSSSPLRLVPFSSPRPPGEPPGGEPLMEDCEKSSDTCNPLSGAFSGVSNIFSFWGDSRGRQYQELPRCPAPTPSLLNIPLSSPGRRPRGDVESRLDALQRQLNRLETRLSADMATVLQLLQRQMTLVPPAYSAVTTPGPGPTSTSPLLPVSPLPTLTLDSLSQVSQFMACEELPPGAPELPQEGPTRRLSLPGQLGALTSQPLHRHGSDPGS
row,Structure (SMILES),"hERG current change (%, negative = inhibition) at 10uM [%]"
1,CC(=O)c1cc2c(cc1N(C(=O)Cn1nnc3ccccc31)C(C(=O)NCCC(C)C)c1cccnc1)OCO2 (stereo not shown),8.92
2,COc1ccc(CNc2ccc3c(c2)ncn3C)cc1OC,15.8
3,Cn1nnnc1SCC(=O)NCc1ccc2c(c1)OCO2,31.4
4,COc1ccc(C2C(C#N)=C(N)Oc3c2c(C)nn3-c2ccccc2)cc1Cn1nc(C)c([N+](=O)[O-])c1C (stereo not shown),-4.96
5,COc1ccc(Nc2nc(N3CCCC3)nc3ccccc23)c(OC)c1,-44.6
6,COc1ccc(C2c3ccc(O)cc3Oc3ncn4nc(-c5ccncc5)nc4c32)cc1OC (stereo not shown),5.39
7,O=C1c2cccc3c(Nc4ccccc4Cl)c([N+](=O)[O-])cc(c23)C(=O)N1CCO,-22.8
8,CCCCn1c(O)c(N=NC(=O)c2ccccc2NS(=O)(=O)c2cccs2)c2ccccc21,-2.54
9,CCCOc1ccc(N2C(=O)CC(NCC#N)C2=O)cc1 (stereo not shown),2.57
10,CCOC(=O)N1CCN(c2ccc(O)cc2)CC1,15.6
11,O=c1c(-c2ccccc2)[n+]([O-])c2ccccc2n1O,-9.6
12,N#Cc1cc2sc3nnc(-c4ccncc4)n3c2cc1C#N,-54
13,O=C(COC(=O)c1ccc(F)c(S(=O)(=O)N2CCOCC2)c1)NC1CC1,-17.4
14,O=C(OCc1ccccc1F)c1ccc2c(c1)OCCO2,7.26
15,O=C(O)CC1SC(=Nc2cccc(C(F)(F)F)c2)NC1=O (stereo not shown),5.13
16,Cc1ccc(S(=O)(=O)N2CCCCC2CCNC(=O)C(=O)NCC2CCCO2)cc1 (stereo not shown),-23.6
17,CO/N=C/c1ccc(N2CCN(C(=O)c3ccc(F)cc3)CC2)c([N+](=O)[O-])c1,-78.3
18,Cn1nccc1C(=O)NC1CCN(Cc2ccccc2)CC1,-14.4
19,C=CCn1cc(C(=O)NCc2ccc(Cl)cc2)c(=O)c2cc(S(=O)(=O)N(CC)CC)ccc21,-22.5
20,O=C(Nc1ccc(Cl)cc1)NC1CCCC1Cc1ccco1 (stereo not shown),-15.3
21,O=C(c1cc(C2CC2)on1)N1CCN(c2ccc(F)cc2)CC1,-43.4
22,O=C(Nc1cccc(N=Cc2cc(Br)cc(Br)c2O)c1)c1ccco1,3.77

row,Structure (SMILES),"hERG current change (%, negative = inhibition) at 10uM [%]"
1,COCCN(C(=O)c1ccc(NC2CC2)c([N+](=O)[O-])c1)c1c(N)n(CC(C)C)c(=O)[nH]c1=O,-5.42
2,CCC(=O)c1ccccc1OCCCN1CCC(Cc2ccccc2)CC1.O=C(O)C(=O)O,-78.5
3,CCc1noc(C)c1C(=O)N1CCN(S(=O)(=O)c2cc(C)ccc2C)CC1,-1.66
4,CC(C)n1c(SCc2ccc(Cl)cc2)nc2c1c(=O)[nH]c(=O)n2C,18.5
5,COc1ccccc1CCNC(=O)C1CCN(C(=O)/C=C/c2ccccc2)CC1,-13.8
6,CCc1ccc(-c2cc3c(=O)n(CC(=O)NCCCN4CCC(Cc5ccccc5)CC4)nc(C)n3n2)cc1,2.48
7,Cc1cccn2c(=O)nc(SCC(=O)N3CCCC3)nc12,-22.6
8,CCOC(=O)c1[nH]c2ccc(F)cc2c1NC(=O)CN1CCN(C/C=C/c2ccccc2)CC1,-80.7
9,NS(=O)(=O)c1ccc(CCNc2nc3c(-c4cccc(F)c4)nnn3c3ccccc23)cc1,21.5
10,Cc1ccc(NC(=O)CN2C(=O)c3ccccc3C2=O)nc1,6.21
11,COc1ccccc1N(CC(=O)NC(C)(C)C)C(=O)CCC(=O)Nc1nccs1,-36.5
12,Cc1nn(-c2ccc(N3CCCCC3)nn2)c(C)c1CCC(=O)Nc1cccc(F)c1,-19
13,COc1cc(C(=O)ON=C2C(C)=CC(=O)C=C2C)cc(OC)c1OC,-11.9
14,O=C(NCc1ccncc1)C(=O)NCC1OCCCN1S(=O)(=O)c1cc(F)ccc1F (stereo not shown),4.86
15,Cc1ccccc1N1CCN(C2CCCN(C(=O)c3ccc(Cl)s3)C2)CC1 (stereo not shown),-46.8
16,CN1C(=O)C2(C(C#N)=C(N)N(c3ccc(Cl)cc3)C3=C2C(=O)CC(C)(C)C3)c2ccccc21 (stereo not shown),-6.79
17,COc1ccc(/C=C(/NC(=O)c2ccccc2)C(=O)N/N=C/c2ccncc2)cc1,9.78
18,CCN(CC)C(=O)CC(c1ccc(F)cc1)c1ccc(OC)cc1 (stereo not shown),-25.1
19,CCCS(=O)(=O)N1CCCC(C(=O)NCCCN2CCN(c3ccccc3F)CC2)C1 (stereo not shown),-21.1
20,CC(=O)Nc1scc(-c2ccccc2)[n+]1-c1ccc(C)cc1.[Br-],1.06
21,COc1ccccc1OCC(=O)NCC(c1cccs1)N1CCOCC1 (stereo not shown),-4.48
22,Cc1ccc(-c2c[n+](Cc3ccc(Cl)cc3)c3n2CCC3)cc1.[Cl-],-41.6

row,Structure (SMILES),"hERG current change (%, negative = inhibition) at 10uM [%]"
1,COC(=O)c1ccc(NC(=O)CN2CCN(CCO)CC2)cc1.Cl,-5.29
2,COc1ccc(/C=C2/C(=O)OCc3cc(OC)c(OC)cc32)c(OC)c1,-27.8
3,CCn1c(=O)c(C(=O)CN2CCOCC2)c(N)n(Cc2ccccc2)c1=O,-19
4,Fc1ccc2c(c1)C(c1ccc(N3CCOCC3)cc1)=NNC(c1cccs1)=N2,-1.96
5,Cc1ccc(-c2c(C)sc3nc(CN4CCN(CC(=O)NC5CC5)CC4)[nH]c(=O)c23)cc1,-71.5
6,CCOc1ccc(S(=O)(=O)Nc2ccc(C(=O)NCC(c3ccco3)N3CCCCC3)cc2)cc1 (stereo not shown),-25.1
7,CC1(C)c2ccccc2N2CC(=O)NC21/C=C/c1ccco1 (stereo not shown),2.9
8,O=C(c1ccco1)N1CCN(Cc2c(F)cccc2Cl)CC1,-9.87
9,Cc1ccc(-n2ncc3c2CC(C)(C)CC3NC(=O)c2cc[n+]([O-])cc2)cc1 (stereo not shown),-75.4
10,CC(C)Oc1ccc(-c2nc(NCC3CCCO3)c3ccccc3n2)cc1 (stereo not shown),-27.4
11,CC(/C=C/c1ccc2c(c1)OCO2)=N\NC(=O)c1ccccc1,10.3
12,O=P1(Nn2cnnc2)C=C(c2ccccc2)OC(c2ccccc2)=C1,-20.8
13,Cc1cc(C)nc(Sc2nc(C)nc3c2oc2ccccc23)n1,-1.57
14,CC(/C=C1\SC(=Nc2cccnc2)NC1=O)=C\c1ccccc1,8.95
15,O=C(Nc1ccnn1C1CCN(Cc2ccc(O)c(Cl)c2)CC1)C1CCCC1,-33
16,CCc1nn(CC(=O)NCCCN(CC)Cc2ccccc2)c(=O)c2cc3sccc3n12,-50.2
17,O=C(NCC1CCN(Cc2ccccc2F)CC1)C1CCCN(c2ncnc3c2nc2n3CCCCC2)C1 (stereo not shown),-8.94
18,O=C(CN(Cc1ccc(F)cc1)C(=O)c1csnn1)NCc1ccccc1,-31.6
19,Cn1cc(P(=S)(N2CCOCC2)N2CCOCC2)cc1P(=O)(N1CCOCC1)N1CCOCC1,7.36
20,CC(=O)c1ccc(N2CCN(C(=O)c3cc(-c4cccnc4)nc4ccc(Br)cc34)CC2)cc1,2.5
21,O=C(CN1C(=O)/C(=C2\SC(=S)N(CCS(=O)(=O)O)C2=O)c2ccccc21)Nc1cccc(Br)c1,-73.1
22,Cc1ccc(NC(=O)c2ccc(NCCCN3CCC(C)CC3)c([N+](=O)[O-])c2)cc1F.Cl,-8.31

row,Structure (SMILES),"hERG current change (%, negative = inhibition) at 10uM [%]"
1,Cn1c(C(=O)N[C@@H](Cc2ccccc2)C(=O)NCCC(=O)O)cc2cc(Cl)ccc21,0.651
2,Cc1ccc(-n2nc(C)c3c(C)c(CCC(=O)O)c(C)nc32)cc1,12.6
3,CC1(C)C(=O)Nc2ccccc2N1C(=O)COC(=O)Cc1c(F)cccc1Cl,-50.1
4,CCCn1ncc(CN2CCC(C(=O)Nc3cccc(-c4cccc(F)c4)c3)CC2)c1C,-71.7
5,O=C(NCCS(=O)(=O)N1CCN(c2ccccc2F)CC1)c1cccc(Br)c1,2.34
6,CN(C)CCCOc1cccc(Cl)c1.O=C(O)C(=O)O,-19.5
7,CCCCCCCCCCOC(=O)Cn1c(COc2ccc(OC)cc2)[n+](C)c2ccccc21.[Cl-],-83.3
8,COCc1c(C(=O)NCc2ccccc2CN2CCCC2)oc2ccccc12,-66.4
9,CCOC(=O)CNC(=O)N1CCCC(C(=O)c2cc(C)c(OC)c(C)c2)C1 (stereo not shown),9.16
10,COC(=O)CSc1nc(C)cc(N2CCOCC2)n1,7.89
11,OCCC1CN(Cc2ccc3c(c2)CCO3)CCN1Cc1ccc(F)cc1 (stereo not shown),-72.9
12,COc1ccc(-c2csc(N(CCCN(C)C)C(=O)c3ccc(Br)cc3)n2)cc1.O=C(O)C(=O)O,-44
13,COc1ccc(/C=N/n2cncn2)cc1Cn1nc(C)c([N+](=O)[O-])c1C,-53.6
14,Cc1ccc(F)cc1NC(=O)CN1CCN(Cc2ccccc2)CC1,-63.2
15,CC(C)Oc1ccc(C(=O)N2CCN(C(=O)c3ccco3)CC2)cc1,-29.6
16,CC(=O)N1CCC(=NNC(=O)CSc2cc(C)c(Br)cc2C)CC1,6.38
17,O=C(OCC(=O)N1CCN(c2ccccc2)CC1)c1cccc([N+](=O)[O-])c1,-28.2
18,CCC(=O)N1CCN(c2ccc(OC)cc2[N+](=O)[O-])CC1,-19.5
19,CC(C)(C)C(=O)N1CCN(c2nc3ccc(Cl)cc3s2)CC1,-12.2
